Assay outcomes as filed in PubChem.
Only some compounds are listed: those with a hit (about 3.4% of all), similar ones and a draw of the others.
ADAM10 inh: human ADAM10 inhibitors, primary screen, biochemical, QFRET, HTS. recombinant ADAM10, EDANS/DABCYL FRET peptide cleavage, 3 h. actives 0.62% (n = 370,000). inhibition, % at 7 µM. AID 720582, 2013;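 active means inhibition above a per-campaign cutoff equal to the mean of compounds falling between control-based bounds plus 3 SD, cut at about 20% in these data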
PLC-gamma1 inh: PLC-gamma1 enzyme inhibitors, primary screen, biochemical, fluorescence, purified enzyme. 1-phosphatidylinositol 4,5-bisphosphate phosphodiesterase gamma-1 (Homo sapiens), P19174. actives 0.84% (n = 370,000). inhibition, % at 12.2 µM. fluorogenic substrate
ADAM17 inh: ADAM17 inhibitors, primary screen, biochemical, QFRET; Disintegrin and metalloproteinase domain-containing protein 17 (Homo sapiens), P78536; recombinant ADAM17, EDANS/DABCYL FRET peptide cleavage; inhibition, % at 6.95 µM; actives 0.83% (n = 370,000); AID 720648, 2013;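 active means inhibition above the mean of compounds lying between control limits plus 3 SD, set per campaign, cut at about 8.5% in these data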
PLC-beta3 inh: human PLC-beta3 inhibitors, primary screen, biochemical, fluorescence; inhibition, % at 12.2 µM; actives 0.18% (n = 370,000); Purified PLC-beta3, fluorogenic substrate; 1-phosphatidylinositol 4,5-bisphosphate phosphodiesterase beta-3 (Homo sapiens), Q01970; in the data active means inhibition above about 11%
proKLK7 act: proKLK7 zymogen activators, primary screen, biochemical, fluorescence intensity; purified proKLK7, EDANS-DABCYL substrate fluorescence; 100% is mature enzyme control, 0% vehicle; activation, % at 7 µM; actives 0.9% (n = 370,000);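 active means activation above the mean of all tested compounds plus 3 SD, computed per campaign excluding outliers beyond control limits, cut at about 13% in these data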
HGIII-sPLA2 inh: human group III sPLA2 inhibitors, primary screen, biochemical, QFRET, BODIPY PC-A2 liposome substrate | Group 3 secretory phospholipase A2 (Homo sapiens), Q9NZ20 | QFRET BODIPY PC-A2 liposome hydrolysis, fluorescence | inhibition, % at 12.2 µM | actives 0.56% (n = 370,000) | AID 743126, 2013;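 active means inhibition above mean plus 3 SD of compounds lying within the high and low control bounds, cut at about 19% in these data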
PLCgamma1 ctr: PLC-gamma1 enzyme inhibitors, counter-screen for PLC-beta3 inhibitor project, biochemical, fluorescence; inhibition, % at 12.3 µM; purified PLC-gamma1, fluorogenic substrate; shares compounds with PLC-gamma1 inh; actives 3.1% (n = 3,300); AID 743258, 2014
PLCb3 confirm: PLC-beta3 inhibitor confirmation, biochemical, fluorescence, purified enzyme | shares compounds with PLC-gamma1 inh | fluorogenic substrate fluorescence | inhibition, % at 12.3 µM | actives 1% (n = 3,300) | AID 743261, 2014; in the data active means inhibition above about 11%
Numbers stand for hits; i = inactive; nt = not tested or not shown. Unless noted, no stated cut-off is given here; in the data, active means inhibition above about 9.5%; inactive means the rest.

SMILES	ADAM10 inh	PLC-gamma1 inh	ADAM17 inh	PLC-beta3 inh	proKLK7 act	HGIII-sPLA2 inh	PLCgamma1 ctr	PLCb3 confirm
CC#CC(=O)N[C@H]1CC[C@@]23CCCN2C(=O)CCC[C@H]3[C@H]1C	i	i	i	i	nt	i	nt	nt
C=CCN1[C@H](CO)[C@H](c2ccccc2)[C@@H]1C#N	i	i	i	i	i	i	nt	nt
O=C(NNC(=O)c1ccncc1)Nc1ccccc1	i	i	i	i	i	i	nt	nt
CC(C)N(Cc1ccccc1)C(=O)CN1C(=O)NC2(CCCC2)C1=O	i	10.3	i	i	i	i	i	i
CCCCCc1c(-c2cccc(Cl)c2)ncn1CCc1ccccc1OC	i	10	i	i	i	i	i	i
Cc1ccccc1C(=O)N1CCC(C(=O)N2CCN(Cc3ccc4c(c3)OCO4)CC2)CC1	i	12	i	i	i	i	i	i
CCc1c(N)nc(N)nc1Nc1ccccc1Cl	i	11.2	i	11.5	i	i	i	i
Clc1ccc([C@H]2OC[C@@]3(CNCc4ccccc4)CS[C@H](c4ccc(Cl)cc4)N23)cc1	i	i	i	i	nt	i	nt	nt
CC(C)(C)N(Cc1cn(Cc2ccccc2)nn1)S(=O)(=O)c1ccc(N2CCCC2)cc1Br	i	i	i	i	i	i	nt	nt
Nc1cccnc1Oc1ccccc1F	i	i	i	i	i	i	nt	nt
CCOC(=O)C(NC(=O)c1ccccc1)(N1CCOCC1)C(F)(F)F (configuration not stated)	i	10	i	i	i	i	i	i
Cc1ccc(-c2nnc(SCC(=O)NC3CCCC3)n2N)cc1	i	12	i	i	i	i	i	i
O=C(NCCc1ccccn1)c1cccc(S(=O)(=O)N2CCCCCC2)c1	i	15	i	14	i	i	i	i
Cc1ccc(OCc2nn3c(C4CCCCC4)nnc3s2)cc1	i	i	i	i	i	i	nt	nt
CCN(CC(=O)NC1CCS(=O)(=O)C1)C(=O)C(c1ccccc1)c1ccccc1 (configuration not stated)	i	12	i	i	i	i	i	i
FC(F)(F)c1cc(C(F)(F)F)c2ccc(Oc3ccccc3)nc2n1	i	i	i	i	i	i	nt	nt
Nc1[nH]c2cc(C(F)(F)F)ccc2c1C(=O)NC1CCCCC1	i	i	i	i	i	i	nt	nt
COC(=O)c1cc(C(C)c2ccccc2O)n2ccccc12 (configuration not stated)	i	i	i	i	i	i	nt	nt
CCNC(=S)NNC(=O)c1ccccc1Cl	i	i	i	i	i	i	nt	nt
CNC(=S)NNC(=O)c1ccc(=O)n(Cc2ccc(Cl)cc2Cl)c1	i	i	i	i	i	i	nt	nt
O=C(C[n+]1cc(-c2ccc(F)cc2)n2c1CCC2)Nc1nc(-c2ccc(F)cc2)cs1	i	12.2	i	i	i	i	i	i
C[C@H]1[C@@H](OC(=O)Oc2ccc([N+](=O)[O-])cc2)CC[C@@]23CCCN2C(=O)CCC[C@@H]13	i	i	i	i	nt	i	nt	nt
CCCS(=O)(=O)NC(=O)C1(C)CCN(C(=O)c2cc(C)oc2C)C1 (configuration not stated)	i	i	i	i	i	i	nt	nt
O=C(O)CS(=O)CC(=O)Nc1cccc(C(F)(F)F)c1 (configuration not stated)	i	20	i	i	i	i	25	i
Cc1c(NC(=S)N/N=C/c2ccc([N+](=O)[O-])cc2O)c(=O)n(-c2ccccc2)n1C	i	i	i	i	i	i	nt	nt
SMILES	ADAM10 inh	PLC-gamma1 inh	ADAM17 inh	PLC-beta3 inh	proKLK7 act	HGIII-sPLA2 inh	PLCgamma1 ctr	PLCb3 confirm
CCOC(=O)[C@]12CCCC=C1N(CCCOC)C(=O)[C@@H]2CC(=O)N1CCC(c2ccccc2)CC1	i	i	i	i	i	i	nt	nt
COc1ccc(-c2ccc(NS(=O)(=O)c3cccc([N+](=O)[O-])c3)cc2)nn1	i	13.1	i	i	i	i	i	i
COC(=O)[C@]12C[C@H](CC(=O)NCc3ccccc3)C(=O)N(CCc3ccc(OC)c(OC)c3)C1=C[C@H](C1CCCC1)O[C@@H]2C	i	i	i	i	i	i	nt	nt
Cc1csc(Nc2nc(N)c(C(=O)Nc3ccccc3)o2)n1	i	13.7	i	10.7	i	i	i	i
CCOC(=O)c1c(C)nc(C)c(C(=O)OCC)c1-c1ccc(Br)cc1	i	12	i	i	i	i	i	i
COC(=O)[C@]12C[C@H](CC(=O)NCC34CC5CC(CC(C5)C3)C4)C(=O)N(Cc3cccc4ccccc34)C1=C[C@H](C(C)(C)C)O[C@@H]2C	i	i	i	i	i	i	nt	nt
Clc1ccc(CSc2nnc(NC3=NCCCCC3)s2)cc1	i	i	i	10.8	i	i	i	i
O=S1(=O)c2ccc(Br)cc2OC[C@@H](Cc2ccccc2)N1Cc1cn(CC2CCCCC2)nn1	i	10	i	i	i	i	i	i
CC(=O)Nc1cccc(C(=O)OC(C)C(=O)NCc2ccc3c(c2)OCO3)c1 (configuration not stated)	i	9.9	i	i	i	i	i	i
CC(C)(C)C(=O)c1c(N)[nH]c(C(=O)c2ccccc2)c1-c1ccccc1	i	i	i	i	i	i	nt	nt
Cc1ccccc1CN1CCCCC(NC(=O)c2ccc(N(C)C)cc2)C1=O (configuration not stated)	i	i	i	i	i	i	nt	nt
COc1ccc(CN(C)S(=O)(=O)c2ccc3c(c2)OCCO3)cc1	i	11.9	i	i	i	i	i	i
O=c1c2cccc(Cl)c2nc2n1Cc1ccccc1-2	i	i	i	i	i	i	nt	nt
O=C(CN1CCN(c2ccccc2)CC1)Nc1ccccc1Cl	i	i	i	i	i	i	nt	nt
CCCCCCCCN1C(=O)N2Cc3cc(F)ccc3C2CS1(=O)=O (configuration not stated)	i	i	i	i	i	i	nt	nt
